The full ranking holds about 140,000 sequences; the median of “enrichment ratio after two sorts for PhoP signalling” is about 0, and the highest 2% start at about 11. This is one part of a sample in which the highest values are shown more often than they occur.
B1: PhoQ; a variant is named by its letters at X, in order, P23837 (parent)
chain: MKKLLRLFFPLSLRVRFLLATAAVVLVLSLAYGMVALIGYSVSFDKTTFRLLRGESNLFYTLAKWENNKLHVELPENIDKQSPTMTLIYDENGQLLWAQRDVPWLMKMIQPDWLKSNGFHEIEADVNDTSLLLSGDHSIQQQLQEVREDDDDAEMTHSVAVNVYPATSRMPKLTIVVVDTIPVELKSSYMVWSWFIYVLSANLLLVIPLLWVAAWWSLRPIEALAKEVRELEEHNRELLNPATTRELTSLVRNLNRLLKSERERYDKYRTTLTDLTHSLKTPLXXLQXXLRSLRSEKMSVSDAEPVMLEQISRISQQIGYYLHRASMRGGTLLSRELHPVAPLLDNLTSALNKVYQRKGVNISLDISPEISFVGEQNDFVEVMGNVLDNACKYCLEFVEISARQTDEHLYIVVEDDGPGIPLSKREVIFDRGQRVDTLRPGQGVGLAVAREITEQYEGKIVAGESMLGGARMEVIFGRQHSAPKDE

Variants of: B1
Test: enrichment ratio after two sorts for PhoP signalling (ratio (wild type AVST 3.29)); higher = more functional
Conditions: with PhoP (E. coli)

| Variant | enrichment ratio |
| --- | --- |
| RKTG | ≤ 0.25 |
| ECNY | ≤ 0.25 |
| LALQ | 1.26 |
| AHVS | ≤ 0.25 |
| AIVS | 12.6 |
| WIVS | ≤ 0.25 |
| TKVS | 7.5 |
| AKVS | 13.5 |
| AAVS | ≤ 0.25 |
| YWKL | ≤ 0.25 |
| HFDQ | ≤ 0.25 |
| TNMH | 15.7 |
| MNQV | ≤ 0.25 |
| TNNV | 13.4 |
| TNHI | ≤ 0.25 |
| TNVA | ≤ 0.25 |
| TNMI | 11.7 |
| TNCV | 10 |
| TNQV | 47.4 |
| TNCH | ≤ 0.25 |
| TNMG | ≤ 0.25 |
| MNNV | ≤ 0.25 |
| TNWR | ≤ 0.25 |
| TTFC | ≤ 0.25 |
| IGNC | ≤ 0.25 |

| Variant | enrichment ratio |
| --- | --- |
| NNDF | ≤ 0.25 |
| KDQI | ≤ 0.25 |
| WTKG | ≤ 0.25 |
| KNQF | ≤ 0.25 |
| FFRV | ≤ 0.25 |
| IYFT | ≤ 0.25 |
| ECCW | ≤ 0.25 |
| SVDL | 1.56 |
| WHFP | ≤ 0.25 |
| TNIV | ≤ 0.25 |
| TNMV | 12.6 |
| TNMS | 4.8 |
| KYGA | ≤ 0.25 |
| SRGA | ≤ 0.25 |
| STMA | 4.9 |
| KYMA | ≤ 0.25 |
| SEMA | 13.6 |
| SEGA | 12 |
| ALVP | ≤ 0.25 |
| HAVN | ≤ 0.25 |
| FQPY | ≤ 0.25 |
| AECD | 17 |
| AESH | 1.31 |
| AEPL | ≤ 0.25 |
| AWCD | ≤ 0.25 |

| Variant | enrichment ratio |
| --- | --- |
| AESI | 25.1 |
| AEWV | ≤ 0.25 |
| AECV | 21.4 |
| AEGL | 1.47 |
| QECD | ≤ 0.25 |
| AESR | 3.86 |
| AECL | 20.9 |
| AEES | ≤ 0.25 |
| DTCP | ≤ 0.25 |
| FCNA | ≤ 0.25 |
| VDPQ | ≤ 0.25 |
| GHKH | ≤ 0.25 |
| IWMV | ≤ 0.25 |
| MRYG | ≤ 0.25 |
| VCGI | ≤ 0.25 |
| VANS | ≤ 0.25 |
| KPRL | ≤ 0.25 |
| AECG | ≤ 0.25 |
| AECK | ≤ 0.25 |
| AIIF | ≤ 0.25 |
| AECS | 39.5 |
| AEIF | 18.6 |
| AECI | 4.88 |
| AECP | ≤ 0.25 |
| AECA | 42.4 |

| Variant | enrichment ratio |
| --- | --- |
| ADIF | ≤ 0.25 |
| AECQ | 30.9 |
| RMEF | ≤ 0.25 |
| THRH | ≤ 0.25 |
| LFGG | ≤ 0.25 |
| SVRY | ≤ 0.25 |
| VDCR | ≤ 0.25 |
| PYWQ | ≤ 0.25 |
| SCKQ | ≤ 0.25 |
| SCCE | 13.9 |
| SCIE | ≤ 0.25 |
| SCIL | 0.31 |
| KCCQ | ≤ 0.25 |
| SCNE | ≤ 0.25 |
| SCCK | 14.3 |
| SCVL | 1.96 |
| SCWM | ≤ 0.25 |
| SCCQ | 13.2 |
| SCCL | 18.7 |
| SCCI | 9.92 |
| QNII | ≤ 0.25 |
| YSFC | ≤ 0.25 |
| QFDM | ≤ 0.25 |
| MRHI | ≤ 0.25 |
| SCGG | 11.1 |

| Variant | enrichment ratio |
| --- | --- |
| SCCG | 14.3 |
| SCGL | 13.6 |
| SCTM | 17.9 |
| SCRM | ≤ 0.25 |
| KCCG | ≤ 0.25 |
| SCGM | 9.65 |
| SCNL | 0.751 |
| KYGL | ≤ 0.25 |
| IPCK | ≤ 0.25 |
| NTGH | ≤ 0.25 |
| VHAE | ≤ 0.25 |
| RFHG | ≤ 0.25 |
| GDAF | ≤ 0.25 |
| THIS | ≤ 0.25 |
| SATC | 5.33 |
| SATS | 14.2 |
| SSDK | ≤ 0.25 |
| SFLI | 0.615 |
| AHTY | ≤ 0.25 |
| NNTY | ≤ 0.25 |
| TMTY | 12.9 |
| SSLI | 18.9 |
| SATD | ≤ 0.25 |
| AITY | 3.48 |
| AETY | 16 |

| Variant | enrichment ratio |
| --- | --- |
| HATY | ≤ 0.25 |
| IYRF | ≤ 0.25 |
| VMFP | ≤ 0.25 |
| EPNR | ≤ 0.25 |
| LVNK | ≤ 0.25 |
| AYMN | ≤ 0.25 |
| SQGS | 7.13 |
| NISG | ≤ 0.25 |
| NDHH | ≤ 0.25 |
| LCTY | ≤ 0.25 |
| TSTY | 11.6 |
| SITY | 12.7 |
| TSAY | 11.6 |
| MMTY | ≤ 0.25 |
| FQTY | ≤ 0.25 |
| KYTY | ≤ 0.25 |
| DHTY | ≤ 0.25 |
| TQTY | 17.5 |
| KSAY | 0.715 |
| SQTY | 8.07 |
| FSAY | ≤ 0.25 |
| HMAW | ≤ 0.25 |
| ILRI | ≤ 0.25 |
| DLNY | ≤ 0.25 |
| WPQA | ≤ 0.25 |

| Variant | enrichment ratio |
| --- | --- |
| AKWY | ≤ 0.25 |
| SATY | 12.7 |
| SSTY | 11.3 |
| QETY | ≤ 0.25 |
| METY | 3.22 |
| TKWY | 12.9 |
| NVTY | ≤ 0.25 |
| NATY | ≤ 0.25 |
| KSTY | ≤ 0.25 |
| KATY | ≤ 0.25 |
| SETY | 15 |
| KSWY | ≤ 0.25 |
| VMNQ | ≤ 0.25 |
| KFEC | ≤ 0.25 |
| WKRY | ≤ 0.25 |
| SIGY | 14.3 |
| MMWY | ≤ 0.25 |
| KYGY | ≤ 0.25 |
| SLGY | 1.84 |
| TSWY | 14.1 |
| LCWY | ≤ 0.25 |
| VGCD | ≤ 0.25 |
| QAGQ | 24.5 |
| QPGQ | ≤ 0.25 |
| QAGD | ≤ 0.25 |

| Variant | enrichment ratio |
| --- | --- |
| FAMQ | 45 |
| QAVQ | ≤ 0.25 |
| QAMQ | 44.4 |
| MAMQ | ≤ 0.25 |
| TPGQ | 16 |
| NAGQ | ≤ 0.25 |
| QGGQ | 8.17 |
| FAVQ | ≤ 0.25 |
| QAMV | ≤ 0.25 |
| KRHT | ≤ 0.25 |
| IASQ | ≤ 0.25 |
| FDMR | ≤ 0.25 |
| HIEP | ≤ 0.25 |
| ITVA | ≤ 0.25 |
| SHRP | ≤ 0.25 |
| NRKT | ≤ 0.25 |
| GQLV | 7.76 |
| SALF | 9.67 |
| KRAM | ≤ 0.25 |
| MDPE | ≤ 0.25 |
| EKES | ≤ 0.25 |
| ASSK | ≤ 0.25 |
| ASSR | ≤ 0.25 |
| ASHP | ≤ 0.25 |
| ASSQ | 14.5 |

| Variant | enrichment ratio |
| --- | --- |
| ASKA | ≤ 0.25 |
| ASSS | 11.9 |
| VWGF | ≤ 0.25 |
| SDHM | ≤ 0.25 |
| AQDN | ≤ 0.25 |
| PECQ | ≤ 0.25 |
| IETV | ≤ 0.25 |
| GGGF | ≤ 0.25 |
| GVHF | ≤ 0.25 |
| GNSF | 1.14 |
| GVGF | 12 |
| GVSF | 11.8 |
| GYGF | ≤ 0.25 |
| DDND | ≤ 0.25 |
| QPHR | ≤ 0.25 |
| FDYT | ≤ 0.25 |
| YIRR | ≤ 0.25 |
| TSCH | 15.8 |
| KSCH | ≤ 0.25 |
| KSNF | ≤ 0.25 |
| KSHV | ≤ 0.25 |
| TSNF | 16.1 |
| KSWA | ≤ 0.25 |
| MMNF | ≤ 0.25 |
| FSCH | 0.442 |

| Variant | enrichment ratio |
| --- | --- |
| MMWA | ≤ 0.25 |
| TSHV | 13.7 |
| THHV | ≤ 0.25 |
| TSWA | 15.4 |
| QSCS | ≤ 0.25 |
| SYVA | ≤ 0.25 |
| GMCC | ≤ 0.25 |
| FQGH | ≤ 0.25 |
| NRAM | ≤ 0.25 |
| KRFS | ≤ 0.25 |
| CNWS | ≤ 0.25 |
| RPDF | ≤ 0.25 |
| KFLF | ≤ 0.25 |
| SCDN | ≤ 0.25 |
| PMCH | ≤ 0.25 |
| MMTI | ≤ 0.25 |
| TSTA | 14.2 |
| WSEI | ≤ 0.25 |
| TSTI | 22 |
| KSEI | ≤ 0.25 |
| MMTA | ≤ 0.25 |
| LCTA | ≤ 0.25 |
| TSEI | 15.3 |
| TSHE | 5.88 |
| WITI | ≤ 0.25 |

| Variant | enrichment ratio |
| --- | --- |
| TSHF | 13.4 |
| KSHF | ≤ 0.25 |
| LGWN | ≤ 0.25 |
| TWGR | ≤ 0.25 |
| FHQM | ≤ 0.25 |
| TARV | ≤ 0.25 |
| QSIY | ≤ 0.25 |
| TSHQ | 11.8 |
| THHQ | ≤ 0.25 |
| KSHQ | ≤ 0.25 |
| DFQV | ≤ 0.25 |
| WHCG | ≤ 0.25 |
| AQNL | ≤ 0.25 |
| AQLT | 8.16 |
| AQLS | 10.2 |
| AQLA | 19 |
| AQCN | 4.1 |
| AQTK | ≤ 0.25 |
| AQTC | 9.55 |
| AQLN | 31.6 |
| AQTS | 12.8 |
| FEWS | ≤ 0.25 |
| RCQR | ≤ 0.25 |
| FLMM | 1.72 |
| YNDD | ≤ 0.25 |

| Variant | enrichment ratio |
| --- | --- |
| IFQD | ≤ 0.25 |
| AKFS | ≤ 0.25 |
| TMCG | 15 |
| NNCV | ≤ 0.25 |
| TMCH | 15.9 |
| DMCV | ≤ 0.25 |
| TMMH | 5.83 |
| HACH | ≤ 0.25 |
| EMCG | ≤ 0.25 |
| TMCE | 21.2 |
| TMPE | ≤ 0.25 |
| KMCG | ≤ 0.25 |
| TMIE | ≤ 0.25 |
| TMCV | 13.2 |
| NTFT | ≤ 0.25 |
| DACN | ≤ 0.25 |
| YKFT | ≤ 0.25 |
| VRAW | ≤ 0.25 |
| EVCN | ≤ 0.25 |
| PEAM | ≤ 0.25 |
| EYVE | ≤ 0.25 |
| HGYS | ≤ 0.25 |
| QTTN | ≤ 0.25 |
| SFNA | ≤ 0.25 |
| MWTS | ≤ 0.25 |

| Variant | enrichment ratio |
| --- | --- |
| PLKT | ≤ 0.25 |
| RNTM | ≤ 0.25 |
| WPSM | ≤ 0.25 |
| TMKE | 13.6 |
| TMWI | ≤ 0.25 |
| TMNE | ≤ 0.25 |
| NHGE | ≤ 0.25 |
| TMCS | 16.8 |
| TMGE | 14.8 |
| THGE | ≤ 0.25 |
| TMSE | 15.9 |
| MMSE | ≤ 0.25 |
| TMPA | ≤ 0.25 |
| DMSE | ≤ 0.25 |
| NMKE | ≤ 0.25 |
